In the supplement of paper PMC3334620:
The full ranking holds about 33,000 sequences; the median of “E-score (-0.5 to 0.5)” is about -0.041, and the highest 2% start at about 0.37. What follows is part of a selection rich in the highest values, with near analogues and random picks from the rest.

Target: T1, Ecm22 (UniProt Q05958)
T1 sequence: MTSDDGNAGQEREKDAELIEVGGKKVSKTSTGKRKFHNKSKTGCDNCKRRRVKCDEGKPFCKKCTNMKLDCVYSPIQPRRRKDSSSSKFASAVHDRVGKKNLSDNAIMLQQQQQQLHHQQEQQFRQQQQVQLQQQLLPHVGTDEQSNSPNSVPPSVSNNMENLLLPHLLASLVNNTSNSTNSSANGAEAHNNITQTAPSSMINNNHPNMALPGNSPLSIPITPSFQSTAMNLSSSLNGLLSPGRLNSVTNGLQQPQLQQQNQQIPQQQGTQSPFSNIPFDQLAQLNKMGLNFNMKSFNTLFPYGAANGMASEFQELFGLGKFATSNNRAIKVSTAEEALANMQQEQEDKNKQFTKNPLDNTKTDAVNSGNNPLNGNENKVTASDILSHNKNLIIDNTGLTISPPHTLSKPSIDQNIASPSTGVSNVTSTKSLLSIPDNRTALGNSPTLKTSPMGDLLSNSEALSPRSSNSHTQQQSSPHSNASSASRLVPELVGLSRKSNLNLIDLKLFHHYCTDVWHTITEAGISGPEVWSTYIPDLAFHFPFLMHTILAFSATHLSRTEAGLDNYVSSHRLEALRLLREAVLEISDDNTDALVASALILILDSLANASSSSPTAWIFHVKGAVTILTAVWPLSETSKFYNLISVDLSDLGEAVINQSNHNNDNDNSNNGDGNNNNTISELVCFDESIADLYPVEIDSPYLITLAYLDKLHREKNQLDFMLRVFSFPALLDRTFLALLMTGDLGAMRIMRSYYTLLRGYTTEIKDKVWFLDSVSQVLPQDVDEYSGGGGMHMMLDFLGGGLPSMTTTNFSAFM
Assay: PBM E-score (8-mer binding enrichment) (E-score (-0.5 to 0.5)); higher = stronger / more preferred TF binding
Details: protein concentration: 200 nM; construct: GST-full length
Experimental: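 Universal 'all 10-mer' protein binding microarrays (Agilent AMADID 015681) probed with GST-tagged S. cerevisiae TFs (full-length or DBD) made by in vitro transcription/translation (PURExpress), about 100-200 nM. Bound TF was detected with fluorescent anti-GST. Each ungapped 8-mer (which stands for itself and its reverse complement) is scored by the PBM enrichment score (E-score), a modified Wilcoxon-Mann-Whitney statistic from -0.5 to +0.5, computed with the Universal PBM Analysis Suite. Scale: above 0.35 generally sequence-specific binding.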

Sequence	PBM E-score
CACGAATG	0.052
GACGTAAA	0.154
GCCGTTCC	0.444
CGTACAAG	0.416
AGTGTTGA	-0.109
ACGAACAT	0.386
ACCGACGG	0.196
AACGTACA	0.204
CCGACGAG	0.165
ACGTATAT	0.371
AGAAACGG	0.272
ATCGCCGA	0.00202
CCGAGTAA	0.256
CGTACAAC	0.434
CGTATGGA	0.383
CGTTTAGA	0.446
ACGAGGAC	0.42
AATTCGTA	0.441
ATTCTAAA	0.095
CTTCGTGA	0.209
AGGTGAAC	0.0634
CGCGATCA	0.179
ACGTACGC	0.239
ACGAGACA	0.315
ATCGAGAT	0.0251

Sequence	PBM E-score
CACGAATC	0.0959
ACGAGGAT	0.387
CGTATGGC	0.4
CTACAGTC	-0.0606
ACCTAAAT	0.112
TAAGTGCA	0.0499
TAGGGATA	-0.165
CCATACGG	0.345
AATATACA	0.104
ATCGCTTA	0.327
CGTATTTA	0.369
GCAGCCGC	-0.0784
CTTACCTA	-0.117
ACTCGCTC	0.354
GAAACGAC	0.41
CCCGATCA	0.197
ACCCGTAT	0.391
AATGCAGC	-0.147
GGTACTAC	0.0611
AAAGTGTT	-0.0118
ACGACGTG	0.372
GCGTACCA	0.273
AGCGGTGC	0.0264
GGGTACCA	-0.317
AGTCGTAA	0.395

Sequence	PBM E-score
ACAGTAAC	0.00997
CTCCCGTC	0.121
ACTTTAGG	-0.0481
AGACCTTG	-0.252
AACGATAG	0.345
GAGAGCAC	-0.00667
AGGAGCTC	-0.0307
CTAAACAG	-0.109
AGAGTACG	0.257
GTGACAGA	-0.0918
ATGAACGG	0.262
CGGTCTGC	0.0314
CGTTCCGA	0.444
GCCGTAGC	0.163
CCGCCTAG	-0.193
ACGACGAT	0.325
CGGGAACG	0.456
CCTACGAA	0.192
GTAACGAA	0.306
GGACGACC	-0.107
TTCGACAA	0.0503
AAAGATTG	-0.286
TAATACTA	0.114
AGCAAGTG	-0.181
GTCAGGGA	-0.19

Sequence	PBM E-score
CTACGATC	0.325
TCACGTAA	0.00322
CTACGGAG	-0.0418
AGGAGGAT	-0.157
ACTGGGTA	0.0533
ACCGAGTG	0.159
GTAAACTA	0.188
GCCGTATA	0.463
CAGGTACG	0.423
CGTTCATC	0.354
AATATACG	0.461
GTCCGAGA	0.253
ACACGGGA	0.0892
ATTCTCGA	0.168
ATGGAACG	0.402
CGGCGTAG	-0.00106
GCGAACAA	0.148
CCGTATGC	0.268
TAATCGCA	0.215
GCACGTAC	0.168
AGAACCCG	-0.0503
AGTCCAAA	-0.108
CCTCATAG	-0.183
GAGGCTCA	-0.237
AAGCTCGT	0.38

Sequence	PBM E-score
CGAAAATC	0.162
GTTTCGAA	-0.00209
CGTACAGA	0.382
ACGACGGG	0.393
CTCTACGC	0.00503
AATATCTA	-0.0604
CTCCTCTC	-0.0778
CATACGTA	0.288
CAGGAAGG	-0.357
GACGTTCA	0.0272
GACGTTTA	0.303
TATGATGA	0.00697
CACGATAG	-0.065
GCACGGCA	-0.0485
CAAGATCG	0.122
CGTGTGCA	-0.0516
GCCGTTCA	0.229
CCTACCTC	-0.0998
GATCGTAC	0.454
CCATTCCA	-0.228
GGATGGTA	-0.0324
AACGAAGT	0.419
GATCCCGC	0.0461
ATCGACAG	0.00794
ACGCCCAG	-0.143

Sequence	PBM E-score
CGATAGCG	0.128
ACTCGTCT	0.172
CACGTTAA	0.00208
CACATACG	0.335
AGGGGAAA	-0.223
CCGAGATA	0.186
CGCACGCA	0.141
ACTTTGGG	-0.263
CAAGGACA	-0.247
GCATACGA	0.446
ACGACGGA	0.388
AGAGGAAG	-0.167
ACGTATGA	0.17
ACGTCTTC	-0.126
AGTACGGA	0.288
CTTGTGAA	-0.226
ATCGTTAA	0.403
AGTACAAA	0.0199
CGGACTGC	-0.0684
CAGTACGC	0.06
CCACCGTA	0.34
ACGTAGTC	-0.158
TCCGTACA	0.379
CTACGGGC	-0.0464
ACGAACCG	0.368

Sequence	PBM E-score
GACGACAA	0.155
CCCGTATC	0.327
GCGCGACC	0.173
GACTCGAA	-0.121
ACCCCAGT	-0.0793
AACGAAGA	0.421
AAAAACGA	0.323
ACGACAGT	0.382
CGGTACGA	0.492
ATTTCGTA	0.444
AAGCATTC	-0.157
GATACGTA	0.253
CCACGACC	0.00845
CTTCCGTA	0.319
CTAAGCGA	0.385
CCCGGTAC	0.078
TCGTAGAA	0.384
ACCTCTAG	-0.137
CCACGGAG	-0.163
GAAAAGAA	0.0308
ACGGGTCG	0.267
GTTGCTCA	0.108
TACTGACA	0.0366
GGTTCGAA	0.182
CCCCTCGG	0.266

Sequence	PBM E-score
CACCAATA	-0.0897
TACGACTA	0.438
AGTACGAG	0.456
ACTATACT	0.144
GAAGTCGC	0.108
GACGAGAA	0.138
ATACGGGC	0.413
CGGACGAG	-0.0963
ATAGCCCC	-0.223
GCCTCGCA	0.205
ACCGAGCG	0.292
GATCCACA	-0.13
ATCGTTAG	0.201
CACGTTAC	-0.046
ACCTCGTC	0.17
CATACCCC	-0.0887
GAAAAAGC	-0.00535
TACGTAGA	0.133
GAAACGAA	0.414
TCCGCCAA	-0.121
ATACGATA	0.458
ACGAGTCA	0.219
TCACGAAA	-0.00573
ACCCAGCG	-0.184
CTACGAGC	0.413

Sequence	PBM E-score
TTCTTAAA	-0.107
GCACGTGC	-0.0189
ATACAGAG	-0.0254
TAGATAAA	0.057
GCGGCACC	-0.0132
AGTGGAAT	-0.0777
CGGTATAG	0.0179
GTTAAGCA	-0.0308
ACGAGATG	0.365
ACACCGTA	0.313
CCGAAACG	0.288
GCCGTTTA	0.421
ACCGTCGA	-0.216
CGCGAGAG	0.233
ACGAGGAG	0.349
AGACAGCA	-0.143
CCGCGACG	0.0789
GCGAGAGC	0.182
ACCTACCG	-6e-05
ATCCTGCC	-0.0749
ACGACGCA	0.412
CGTAACGA	0.338
GGGTCCTA	-0.218
AAACGGCA	0.294
CCCATTAC	-0.101

Sequence	PBM E-score
GGAGTGCA	0.0316
AACGACTG	0.393
CGGTACGC	0.315
GCGGTATA	-0.0371
GAAGCAGA	-0.215
ATCTGCAC	-0.117
CACTGCTG	-0.147
AACTCTTC	0.0679
AGTTCCAC	0.0665
AGTACCGC	0.148
AACGACAT	0.434
ATACGTAC	0.342
AGTCCGGC	-0.138
TCGGATAA	0.372
CCCTACGG	-0.215
CGCCGTAA	0.26
ACTCATGC	-0.0706
CTATACGC	0.403
AACGATCA	0.346
CGTACGCC	0.3
AACGTATA	0.411
AATCGAGG	0.0537
CGTATAGA	0.458
CCCGTAGC	0.154
ACGGGAGA	0.0694

Sequence	PBM E-score
CTAGGGAC	-0.323
CCGTACAG	0.388
ACCGTTTG	0.287
AGCGTACC	0.251
CACGACGA	0.108
GGGAACAA	0.143
CCGTATGA	0.396
AGACGGGG	-0.0581
GGGAGAAA	-0.141
TGTGTAAA	-0.0334
CACGAAGG	0.0498
ATTACGAA	0.349
AAACGTGG	0.133
CCGACGCG	0.218
AGAGAGCT	-0.169
CCGACGGA	0.0916
ACGCGGGA	0.062
GCAAACGC	0.0881
GATATAAC	0.156
ACCGTACC	0.416
CGGATACC	0.0623
ACCAGAAG	-0.0736
CCGTTCCA	0.373
ACCTAGAG	-0.00033
AATGTACG	0.331

Sequence	PBM E-score
AGTTACGG	0.138
ATGAGAGG	-0.151
CGTCGATC	0.0984
CGTACAAA	0.412
GAAGGTTA	-0.016
CCTACGAC	0.232
AACGATTG	0.384
GACCCTCC	0.00379
ATACGATG	0.472
AAACGACT	0.437
AAGCGAAT	0.277
AGCGACAT	0.214
ATGCACCG	-0.0745
AAACCGTA	0.27
AGGCTCCA	-0.369
CGCTACGC	0.138
GGTTCCGA	-0.00514
ACGACTCG	0.39
ATCGAATA	0.138
CCTCTCAA	-0.127
AATACGTC	0.0846
CGTCGTTA	0.374
CCTCGGGC	0.0916
CCTAAAAG	-0.201
ACAGAGCG	0.00751

Sequence	PBM E-score
AACATCAA	0.0313
AGTATACT	0.102
GACCTACA	-0.18
AACCGAGA	0.312
CTGAAGTA	-0.134
GAAACGGC	0.2
AGTACTTA	0.0475
AACGAAAC	0.389
AGGCTGGG	-0.263
GTACGGTA	0.385
CTTTACGA	0.464
CCCGTTTA	0.433
AAGAACCT	-0.208
CATTTAGC	0.0683
ATCGTTCG	0.373
CCCAACCA	0.0792
CCCGTTCG	0.196
ATGAAGGC	-0.102
CTTAACGA	0.432
ACTGGGGC	-0.276
ATCGTGGG	-0.0631
GATACGGA	0.285
ATCCCACA	-0.176
ATTACGAC	0.367
GAGTACAA	0.0511

Sequence	PBM E-score
ACAGCACC	-0.276
AGTACATA	-0.0214
ACGACGCG	0.407
GGTACTAA	0.0853
CAGAACGA	0.379
TCGATCAA	0.0228
TAACGTGA	-0.142
GGCAACGA	0.417
GAAAGATC	0.0489
TATGCAGA	0.0611
CTCTAGAA	-0.201
GACGACGA	0.0563
AACGAAGG	0.398
AGTTTGGC	-0.00953
CCTATACA	-0.00901
GCTGCCTA	-0.101
CGCCCAGA	-0.104
CCATACGC	0.218
GATATGCC	-0.108
AGTCGTTA	0.273
AACGTCGT	0.37
GGCATTCA	-0.0839
AGCTACGA	0.394
